Results: the supplement of paper PMC6555819

Each sequence was assayed on RXRa DBDmut IVT, anti-RXR (DBD mutation: RXRa K156A/R161A, NR concentration 90 nM) (assay: PBM binding z-score (relative to random genomic background probes); higher = stronger binding; sequences stand for … in GC…GCGATTGACAGCGTAGAATGAAGG).
Method in brief: (§1)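 Antibodies against each partner of ligand-free nuclear receptor dimers (one per run) detected binding on custom Agilent 4×180K protein-binding microarrays after 1 h incubation. The double-stranded probes had 34-nt variable regions carrying direct-repeat seeds, single-nucleotide variants, half-site ablations and random human genomic background sequences. Binding z-scores, from regression-normalized fluorescence, use the random background probes as reference.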
Work on AATACAGGGTCATCGTAGGCCAGAGTTCGCACAG yielded a PBM binding z-score of 3.68.
In the case of CCTATTAGTTGACCATAAGGGAAACCGAAGCTCG, the PBM binding z-score is reported as 0.71.
Work on CCGAGCAGGCCAGGGTCACTCAAGCATTTCGCTT yielded a PBM binding z-score of 0.694.
In the case of CTCGAAAGGTCGTGCTCAGGTGTGTATACCAAAC, the PBM binding z-score is reported as 2.5.
In the case of CCTCGGAGGACAACACGAGGTCAGAGCTGCCAGA, the PBM binding z-score is reported as 0.871.
Work on TCTGCTAGGTCAGTTGGTCAGCAAACGAGCTGCC yielded a PBM binding z-score of 0.526.
For GCATATAGGTAATACAAGGTGAAAGTACGATTGT, the PBM binding z-score was 0.0522.
ATCTCTAGGTACAAGTTCAGTGAATCCCGAGGAT showed a PBM binding z-score of 1.93.
For ATCGAAAGATCGAAGGTGAGTATACCCACCCGAA, the PBM binding z-score was -0.722.
With CCTAGCAGGCCAATCTGGGTCACTGAAGGCTTGA the PBM binding z-score was 0.114.
Work on CCAGACAGGTGAAAGGTAACTCATTCTGGTACGC yielded a PBM binding z-score of 0.192.
ATCTCTAGGTAACACTCAGTTCAGTGAAGAACGC showed a PBM binding z-score of 1.05.
In the case of ACTTACGGGTCAAAGAGGTTATAGCACGCGTATA, the PBM binding z-score is reported as 2.54.
In the case of CCTATTAGTTGACGATAAGGGCAACCGAAGCTCG, the PBM binding z-score is reported as 0.16.
Work on GCTTACGGGTCAAAGGATATAGCATGAATAGAAT yielded a PBM binding z-score of 1.92.
Sequence ACAGACAGCTGATGAAGGTAACTCAGGCTATCAT has a PBM binding z-score of -0.306.
In the case of GGAACGAGGGCAAAGTTGATAGCGTCTGTCGACG, the PBM binding z-score is reported as 2.69.
In the case of TTACCAAGGTGAAGATCGTTGATCCCTCTGTAGA, the PBM binding z-score is reported as -0.349.
For TATTGTAGATCAAGCAGGTTAAGAAAGCCTGAGT, the PBM binding z-score was -0.887.
CCTCGGAGGACAGAAGGTCAGTGCTGTCCGCTTT gave a PBM binding z-score of 0.236.
GCTATTAGTTGAAAGGGCAACAGAATGATTCTCG was tested, and the PBM binding z-score was 0.874.
In the case of TAGCCTAGGTCATTGGCCAGTATACCACGCGAAC, the PBM binding z-score is reported as 1.68.
In the case of ACTCGGAGGACAATGGTCAGAGCTACGCCAGTGA, the PBM binding z-score is reported as 0.216.
In the case of TCATATAGGTAAATGCTAGGCGAAAGTCCGATCT, the PBM binding z-score is reported as 1.43.
In the case of CCTCAAAGTTCAACTAAGGTAACGTAAAGCACGC, the PBM binding z-score is reported as 4.41.
In the case of TCATATAGCTAAAGGTGAAAGTCGAACGATATGA, the PBM binding z-score is reported as 0.443.
For TCGAGTAGGTGAGGGGCATTCAGAATGGCGTCGA, the PBM binding z-score was 0.0823.
Work on TCATAGAGGTAATACAGGTGAAAGTCGGCATCTA yielded a PBM binding z-score of 1.01.
TATATTAGTTGATTAGGGCAACCGAAACAGCGGA showed a PBM binding z-score of 0.252.
ACTAGTTGGTCAGCTGAGGTCACACGCAATTCGG gave a PBM binding z-score of 1.4.
In the case of CGAACTAGGTCAGAACAGGACAGCGAAGGATGAT, the PBM binding z-score is reported as 0.432.
Work on CGTCCAAGGTCAATGCTAGGTTAGTGAAAGCATT yielded a PBM binding z-score of 3.86.
AGTCAAAGTTCATTAGGTAACGTAAGATTCAGCT was tested, and the PBM binding z-score was 4.97.
Work on CCTAATAGTTGACCATAAGGGCAACCGAAGCTCG yielded a PBM binding z-score of 0.375.
Sequence CAAACTAGTTCACAGAGGTCAAAGTCCGTGCGTA has a PBM binding z-score of 3.93.
For CCGACTGGGGCAAAAGGTTACCATAAGCCAGCCC, the PBM binding z-score was 0.0121.
Work on TCTTGTAGATCAACAGGAGCTTAAGAAAGATCGA yielded a PBM binding z-score of -0.0794.
ACAGACAGGTGAGTGAATGTAACTCAGCTGGACG gave a PBM binding z-score of -0.311.
Sequence ATTATTAGTTGAGACGAGGGCAACCGATAGGTTG has a PBM binding z-score of 0.511.
Sequence AGAATGAGGATATACGTAGATCAGGGAAGAAAGT has a PBM binding z-score of -0.474.

Each sequence was assayed on RXRa homodimer (NR concentration 180 nM) in the same assay as above.
Method in brief: as §1
In the case of AATACAGGGTCATCGTAGGCCAGAGTTCGCACAG, the PBM binding z-score is reported as 6.43.
In the case of CCTATTAGTTGACCATAAGGGAAACCGAAGCTCG, the PBM binding z-score is reported as 0.398.
For CCGAGCAGGCCAGGGTCACTCAAGCATTTCGCTT, the PBM binding z-score was 3.6.
Sequence CTCGAAAGGTCGTGCTCAGGTGTGTATACCAAAC has a PBM binding z-score of 4.71.
In the case of CCTCGGAGGACAACACGAGGTCAGAGCTGCCAGA, the PBM binding z-score is reported as 2.23.
TCTGCTAGGTCAGTTGGTCAGCAAACGAGCTGCC was tested, and the PBM binding z-score was 0.98.
For GCATATAGGTAATACAAGGTGAAAGTACGATTGT, the PBM binding z-score was 0.99.
In the case of ATCTCTAGGTACAAGTTCAGTGAATCCCGAGGAT, the PBM binding z-score is reported as 0.729.
In the case of ATCGAAAGATCGAAGGTGAGTATACCCACCCGAA, the PBM binding z-score is reported as 0.765.
For CCTAGCAGGCCAATCTGGGTCACTGAAGGCTTGA, the PBM binding z-score was 0.872.
Sequence CCAGACAGGTGAAAGGTAACTCATTCTGGTACGC has a PBM binding z-score of 2.12.
ATCTCTAGGTAACACTCAGTTCAGTGAAGAACGC gave a PBM binding z-score of 0.63.
ACTTACGGGTCAAAGAGGTTATAGCACGCGTATA was tested, and the PBM binding z-score was 6.31.
CCTATTAGTTGACGATAAGGGCAACCGAAGCTCG showed a PBM binding z-score of 0.582.
GCTTACGGGTCAAAGGATATAGCATGAATAGAAT gave a PBM binding z-score of 5.17.
Work on ACAGACAGCTGATGAAGGTAACTCAGGCTATCAT yielded a PBM binding z-score of 0.083.
GGAACGAGGGCAAAGTTGATAGCGTCTGTCGACG showed a PBM binding z-score of 2.17.
TTACCAAGGTGAAGATCGTTGATCCCTCTGTAGA gave a PBM binding z-score of 0.567.
In the case of TATTGTAGATCAAGCAGGTTAAGAAAGCCTGAGT, the PBM binding z-score is reported as 0.374.
CCTCGGAGGACAGAAGGTCAGTGCTGTCCGCTTT was tested, and the PBM binding z-score was 1.25.
GCTATTAGTTGAAAGGGCAACAGAATGATTCTCG gave a PBM binding z-score of 1.24.
Work on TAGCCTAGGTCATTGGCCAGTATACCACGCGAAC yielded a PBM binding z-score of 3.22.
For ACTCGGAGGACAATGGTCAGAGCTACGCCAGTGA, the PBM binding z-score was -0.0471.
TCATATAGGTAAATGCTAGGCGAAAGTCCGATCT was tested, and the PBM binding z-score was 0.556.
CCTCAAAGTTCAACTAAGGTAACGTAAAGCACGC showed a PBM binding z-score of 5.11.
Sequence TCATATAGCTAAAGGTGAAAGTCGAACGATATGA has a PBM binding z-score of 1.84.
Sequence TCGAGTAGGTGAGGGGCATTCAGAATGGCGTCGA has a PBM binding z-score of 0.442.
TCATAGAGGTAATACAGGTGAAAGTCGGCATCTA showed a PBM binding z-score of 1.16.
Sequence TATATTAGTTGATTAGGGCAACCGAAACAGCGGA has a PBM binding z-score of 0.43.
For ACTAGTTGGTCAGCTGAGGTCACACGCAATTCGG, the PBM binding z-score was 4.02.
CGAACTAGGTCAGAACAGGACAGCGAAGGATGAT showed a PBM binding z-score of 1.39.
Work on CGTCCAAGGTCAATGCTAGGTTAGTGAAAGCATT yielded a PBM binding z-score of 4.75.
Sequence AGTCAAAGTTCATTAGGTAACGTAAGATTCAGCT has a PBM binding z-score of 4.52.
In the case of CCTAATAGTTGACCATAAGGGCAACCGAAGCTCG, the PBM binding z-score is reported as 0.786.
Sequence CAAACTAGTTCACAGAGGTCAAAGTCCGTGCGTA has a PBM binding z-score of 6.83.
CCGACTGGGGCAAAAGGTTACCATAAGCCAGCCC was tested, and the PBM binding z-score was 2.71.
TCTTGTAGATCAACAGGAGCTTAAGAAAGATCGA was tested, and the PBM binding z-score was -0.154.
Sequence ACAGACAGGTGAGTGAATGTAACTCAGCTGGACG has a PBM binding z-score of 0.676.
ATTATTAGTTGAGACGAGGGCAACCGATAGGTTG gave a PBM binding z-score of 0.708.
AGAATGAGGATATACGTAGATCAGGGAAGAAAGT gave a PBM binding z-score of -0.0531.
